# From the OligoGym collection
# Target: SYCP2L
# Experiment: pooled miR-30 sensor sort-seq; sequence = guide strand
# Settings: shRNA
# Note: reference of the scale not given here.
row,Sequence,sensor-assay potency score (higher = more potent)
1,TATATAAAAAGTGACACTCTGA,-0.257
2,TTCATCACCGCTTCCTTCGGAA,-0.0578
3,AATATCTTTATCTTCTCCGTTT,-0.529
4,ATCTTCTATAACACAAATCAGC,-1.67
5,TTATTGATCTGTCAAGACGGTA,-0.997
6,TTCTATAACACAAATCAGCGAC,-0.297
7,TTGGTCACCAAGTCTGTTGTTT,-0.185
8,TAGGTTTTTCTTCATCTTCTGA,-0.679
9,TTGATTGTTGTGACTTAGCAAA,-1.27
10,TTCTTTGTAGCTGATAATCATG,-1.28
11,TTCATGACTTCTTTGTAGCTGA,0.227

# Target: SYN3
# Experiment: as above
# Settings: shRNA
row,Sequence,sensor-assay potency score (higher = more potent)
1,TTTGGAGACAACAAGGTCGGCC,-0.0801
2,TTTCTGGATGCGGATGTCGTAC,-1.02
3,TTTGCTGCTGTGGAGATCCGGA,-0.473
4,TTTTGGAGACAACAAGGTCGGC,-0.766
5,TAGTTGGATCCAATTTTCTGGA,-1.06
6,TTCCACATGCTCTCCAATCAGC,-0.957
7,TAATCTCTGCCATCCTTGCTGT,-0.283
8,TTCCACTTTGATCTTTCCCATT,-1.45
9,TTGTAGACGGAGTAGAGAGAGT,-1.24
10,TCGATCACCAACAGGATCCTGG,-0.321
11,TTGGCCTCGTCTTCACTTGGGG,-0.142
